± gives the standard deviation of the averaged measurements.
How the values were obtained:
[1] = tested on: DLD1; test: cell viability (CellTiter-Glo) relative to plate median (fraction of plate median); higher = more viable cells; conditions: 5 µM; treatment time 24 h; reporter: 7TFP
In short: (§1)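 Values are well luminescence normalised to the plate median, from either a firefly luciferase or a CellTiterGlo readout on parallel plates. The cells, colorectal cancer lines stably transduced with lentiviral 7TFP or TCF4/Wnt firefly luciferase reporters, were treated with library compounds at a final 5 µM for 24 h. The mean of two independent replicates is listed.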

[2] = tested on: HCT116; test: as above; conditions: 5 µM; treatment time 24 h; reporter: TCF4/Wnt
In short: as §1

[3] = tested on: SW480; test: as above; conditions: 5 µM; treatment time 24 h; reporter: 7TFP
In short: as §1

[4] = tested on: DLD1; test: TCF/Wnt firefly luciferase reporter signal relative to plate median (fraction of plate median); higher = higher Wnt reporter signal; conditions: 5 µM; treatment time 24 h; reporter: 7TFP
In short: as §1

[5] = tested on: SW480; test: as above; conditions: 5 µM; treatment time 24 h; reporter: 7TFP
In short: as §1

## COc1ccc(-c2cc(=O)c3c(O)c(OC)c(OC)c(OC)c3o2)cc1OC
[1]
  cell viability: 1.07 ± 0.085
[2]
  cell viability: 1.19 ± 0.11
[3]
  cell viability: 1.15 ± 0.18
[4]
  TCF/Wnt firefly luciferase reporter signal: 0.964 ± 0.065
[5]
  TCF/Wnt firefly luciferase reporter signal: 0.967 ± 0.2

## Cn1c(=O)[nH]c2ncn(C)c2c1=O
[1]
  cell viability: 0.987 ± 0.13
[2]
  cell viability: 1.04 ± 0.021
[3]
  cell viability: 1.02
[4]
  TCF/Wnt firefly luciferase reporter signal: 1.05 ± 0.13
[5]
  TCF/Wnt firefly luciferase reporter signal: 1.02 ± 0.072

## C[N+](C)(C)CCOC(N)=O
[1]
  cell viability: 0.994 ± 0.023
[2]
  cell viability: 1.15 ± 0.057
[3]
  cell viability: 0.9925 ± 0.0078
[4]
  TCF/Wnt firefly luciferase reporter signal: 1.13 ± 0.14
[5]
  TCF/Wnt firefly luciferase reporter signal: 0.847 ± 0.064

## CCCCCC[C@H]1CC[C@@](O)([C@@](C)(O)C(=O)N[C@@H]2C(=O)N3NCCC[C@@H]3C(=O)N(O)[C@@H](COC)C(=O)NCC(=O)N3NCCC[C@H]3C(=O)N(O)[C@H](C)C(=O)O[C@H]2C)OC1C (stereo not given in full) [Diperamycin]
[1]
  cell viability: 1.15 ± 0.099
[2]
  cell viability: 1.23 ± 0.035
[3]
  cell viability: 1.11 ± 0.099
[4]
  TCF/Wnt firefly luciferase reporter signal: 1.06 ± 0.11
[5]
  TCF/Wnt firefly luciferase reporter signal: 0.926 ± 0.0014

## O=C(O)C1=CC(=C(c2ccc(O)c(C(=O)O)c2)c2ccc(O)c(C(=O)O)c2)C=CC1=O
[1]
  cell viability: 1.03 ± 0.14
[2]
  cell viability: 1.03 ± 0.028
[3]
  cell viability: 1.06 ± 0.05
[4]
  TCF/Wnt firefly luciferase reporter signal: 0.996 ± 0.09
[5]
  TCF/Wnt firefly luciferase reporter signal: 1.01 ± 0.049

## Nc1ccccc1C(=O)CC(N)C(=O)O (stereo not given)
[1]
  cell viability: 1.01
[2]
  cell viability: 1.05 ± 0.1
[3]
  cell viability: 0.994 ± 0.023
[4]
  TCF/Wnt firefly luciferase reporter signal: 1.31 ± 0.05
[5]
  TCF/Wnt firefly luciferase reporter signal: 1.08 ± 0.014

## COc1ccc2c(c1)OC1(O)COc3cc(OC)c(OC)cc3C1=C2 (stereo not given)
[1]
  cell viability: 1.01 ± 0.035
[2]
  cell viability: 1.05 ± 0.05
[3]
  cell viability: 1.08 ± 0.035
[4]
  TCF/Wnt firefly luciferase reporter signal: 0.985 ± 0.13
[5]
  TCF/Wnt firefly luciferase reporter signal: 0.895 ± 0.075

## CC(C)=CC1C(C(=O)O)C1(C)C (stereo not given)
[1]
  cell viability: 1 ± 0.037
[2]
  cell viability: 0.98 ± 0.057
[3]
  cell viability: 0.977 ± 0.047
[4]
  TCF/Wnt firefly luciferase reporter signal: 0.897 ± 0.065
[5]
  TCF/Wnt firefly luciferase reporter signal: 1.02 ± 0.058

## C=C1c2c(Cl)ccc(O)c2C(=O)C2=C(O)[C@]3(O)C(=O)C(C(N)=O)=C(O)[C@@H](N(C)C)[C@@H]3[C@@H](O)[C@H]12.O=C(O)c1cc(S(=O)(=O)O)ccc1O
[1]
  cell viability: 1.05 ± 0.021
[2]
  cell viability: 1.02 ± 0.042
[3]
  cell viability: 1.005 ± 0.0071
[4]
  TCF/Wnt firefly luciferase reporter signal: 1.05 ± 0.25
[5]
  TCF/Wnt firefly luciferase reporter signal: 0.893 ± 0.062

## Nc1nc2c(ncn2[C@H]2C[C@H](O)[C@@H](CO)O2)c(=O)[nH]1 [Desoxyguanosin]
[1]
  cell viability: 1 ± 0.013
[2]
  cell viability: 1.01 ± 0.11
[3]
  cell viability: 1.004 ± 0.0078
[4]
  TCF/Wnt firefly luciferase reporter signal: 0.989 ± 0.016
[5]
  TCF/Wnt firefly luciferase reporter signal: 0.997 ± 0.018

## CN1CCN(CCCN2c3ccccc3Sc3ccc(Cl)cc32)CC1
[1]
  cell viability: 1.02 ± 0.13
[2]
  cell viability: 0.941 ± 0.098
[3]
  cell viability: 1.09 ± 0.064
[4]
  TCF/Wnt firefly luciferase reporter signal: 1.03 ± 0.054
[5]
  TCF/Wnt firefly luciferase reporter signal: 0.929 ± 0.042

## COc1c(O)cc(O)cc1O
[1]
  cell viability: 1.01 ± 0.04
[2]
  cell viability: 0.694 ± 0.33
[3]
  cell viability: 1.01 ± 0.021
[4]
  TCF/Wnt firefly luciferase reporter signal: 1.09 ± 0.064
[5]
  TCF/Wnt firefly luciferase reporter signal: 1.03 ± 0.042

## CCCCCCCCCCCC[C@H](O)[C@@H]1CC[C@@H]([C@@H](O)CCCCCCCC(=O)CC[C@@H](O)CC2=C[C@H](C)OC2=O)O1 [annocherin]
[1]
  cell viability: 0.904 ± 0.09
[2]
  cell viability: 0.871 ± 0.082
[3]
  cell viability: 0.921 ± 0.093
[4]
  TCF/Wnt firefly luciferase reporter signal: 0.843 ± 0.12
[5]
  TCF/Wnt firefly luciferase reporter signal: 0.855 ± 0.32

## COC(=O)/C(=C1/OC(=O)C(c2ccccc2)=C1O)c1ccccc1
[1]
  cell viability: 1.06 ± 0.057
[2]
  cell viability: 1.02 ± 0.12
[3]
  cell viability: 1.07 ± 0.064
[4]
  TCF/Wnt firefly luciferase reporter signal: 1.05 ± 0.14
[5]
  TCF/Wnt firefly luciferase reporter signal: 1.1 ± 0.05

## CCCCNc1cc(C(=O)O)cc(S(N)(=O)=O)c1Oc1ccccc1
[1]
  cell viability: 1.015 ± 0.0071
[2]
  cell viability: 0.947 ± 0.022
[3]
  cell viability: 1.04 ± 0.035
[4]
  TCF/Wnt firefly luciferase reporter signal: 1.03 ± 0.16
[5]
  TCF/Wnt firefly luciferase reporter signal: 1.06 ± 0.057

## COc1ccc2c(c1)OCC(Cc1ccc(OC)c(OC)c1)C2=O (stereo not given)
[1]
  cell viability: 0.995 ± 0.05
[2]
  cell viability: 1.1 ± 0.092
[3]
  cell viability: 1.02 ± 0.044
[4]
  TCF/Wnt firefly luciferase reporter signal: 0.997 ± 0.15
[5]
  TCF/Wnt firefly luciferase reporter signal: 1.035 ± 0.0071

## CCN(CC)CC(=O)Nc1c(C)cccc1C
[1]
  cell viability: 1.05
[2]
  cell viability: 1.1 ± 0.021
[3]
  cell viability: 1.02 ± 0.021
[4]
  TCF/Wnt firefly luciferase reporter signal: 1.06 ± 0.05
[5]
  TCF/Wnt firefly luciferase reporter signal: 1.03 ± 0.021

## COc1ccc(-c2coc3cc(O)ccc3c2=O)c(OC)c1O
[1]
  cell viability: 1.01 ± 0.021
[2]
  cell viability: 1.03 ± 0.063
[3]
  cell viability: 0.966 ± 0.076
[4]
  TCF/Wnt firefly luciferase reporter signal: 0.852 ± 0.047
[5]
  TCF/Wnt firefly luciferase reporter signal: 0.975 ± 0.025

## CCCCOc1cc(CC2CNC(=O)N2)ccc1OC (stereo not given)
[1]
  cell viability: 0.999 ± 0.016
[2]
  cell viability: 0.921 ± 0.081
[3]
  cell viability: 0.912 ± 0.011
[4]
  TCF/Wnt firefly luciferase reporter signal: 1.015 ± 0.0071
[5]
  TCF/Wnt firefly luciferase reporter signal: 1.04 ± 0.19

## C[C@H]1O[C@@H](O[C@H]2[C@@H](O)C[C@H](O[C@H]3[C@@H](O)C[C@H](O[C@H]4CC[C@@]5(C)[C@H](CC[C@@H]6[C@@H]5CC[C@]5(C)[C@@H](C7=CC(=O)OC7)CC[C@]65O)C4)O[C@@H]3C)O[C@@H]2C)C[C@H](O)[C@@H]1O
[1]
  cell viability: 0.706 ± 0.19
[2]
  cell viability: 0.33 ± 0.2
[3]
  cell viability: 0.774 ± 0.052
[4]
  TCF/Wnt firefly luciferase reporter signal: 0.157 ± 0.14
[5]
  TCF/Wnt firefly luciferase reporter signal: 0.32 ± 0.11

## O=C(O[C@@H]1Cc2c(O)cc(O)cc2O[C@@H]1c1cc(O)c(=O)c2c(O)c(O)cc([C@H]3Oc4cc(O)cc(O)c4C[C@H]3O)c2c1)c1cc(O)c(O)c(O)c1
[1]
  cell viability: 1.04 ± 0.069
[2]
  cell viability: 1.15 ± 0.028
[3]
  cell viability: 1.01 ± 0.021
[4]
  TCF/Wnt firefly luciferase reporter signal: 1.1 ± 0.057
[5]
  TCF/Wnt firefly luciferase reporter signal: 1.04 ± 0.05

## COC(=O)C[C@H]1C(C)(C)[C@@H](O)[C@@H]2CC3=C4CC(O)O[C@@H](c5ccoc5)[C@]4(C)CCC3[C@@]1(C)C2=O (stereo partly drawn) [3,16-DIDEOXYMEXICANOLIDE-3beta-DIOL]
[1]
  cell viability: 1.1 ± 0.085
[2]
  cell viability: 1.04 ± 0.042
[3]
  cell viability: 1.035 ± 0.0071
[4]
  TCF/Wnt firefly luciferase reporter signal: 1.02 ± 0.15
[5]
  TCF/Wnt firefly luciferase reporter signal: 0.896 ± 0.076

## CCOC(=O)C1=C(COCCN)NC(C)=C(C(=O)OC)C1c1ccccc1Cl (stereo not given)
[1]
  cell viability: 0.998 ± 0.031
[2]
  cell viability: 1.01 ± 0.097
[3]
  cell viability: 1.03 ± 0.083
[4]
  TCF/Wnt firefly luciferase reporter signal: 1.02 ± 0.11
[5]
  TCF/Wnt firefly luciferase reporter signal: 1.04 ± 0.042

## OCC(O)CN1CCN(c2ccccc2)CC1 (stereo not given)
[1]
  cell viability: 0.979 ± 0.058
[2]
  cell viability: 0.995 ± 0.035
[3]
  cell viability: 0.964 ± 0.033
[4]
  TCF/Wnt firefly luciferase reporter signal: 0.83 ± 0.029
[5]
  TCF/Wnt firefly luciferase reporter signal: 0.9255 ± 0.005

## CC(=O)O[C@H]1C[C@@]2(C)[C@H](c3ccoc3)OC(=O)[C@H]3O[C@]32[C@@]2(C)C1[C@]1(C)C(C[C@H]2OC(C)=O)C(C)(C)[C@H](OC(C)=O)C[C@@H]1OC(C)=O (stereo partly drawn) [11alpha-ACETOXYKHIVORIN]
[1]
  cell viability: 0.973 ± 0.014
[2]
  cell viability: 0.895 ± 0.088
[3]
  cell viability: 0.941 ± 0.013
[4]
  TCF/Wnt firefly luciferase reporter signal: 1 ± 0.14
[5]
  TCF/Wnt firefly luciferase reporter signal: 1.05 ± 0.11

## CC(=O)O[C@H]1C[C@@H](OC(C)=O)C(C)(C)[C@@H]2C[C@@H](OC(C)=O)[C@@]3(C)C4=CC(=O)O[C@@H](c5ccoc5)[C@]4(C)CC[C@@H]3[C@@]12C
[1]
  cell viability: 1.01 ± 0.018
[2]
  cell viability: 1.15 ± 0.092
[3]
  cell viability: 1.05 ± 0.057
[4]
  TCF/Wnt firefly luciferase reporter signal: 0.976 ± 0.011
[5]
  TCF/Wnt firefly luciferase reporter signal: 0.997 ± 0.033

## CN(C)CCCN1c2ccccc2Sc2ccc(Cl)cc21
[1]
  cell viability: 1.02 ± 0.054
[2]
  cell viability: 0.957 ± 0.047
[3]
  cell viability: 1.09 ± 0.14
[4]
  TCF/Wnt firefly luciferase reporter signal: 0.928 ± 0.12
[5]
  TCF/Wnt firefly luciferase reporter signal: 0.821 ± 0.13

## Oc1c(Cl)cc(Cl)c(Cl)c1Cc1c(O)c(Cl)cc(Cl)c1Cl
[1]
  cell viability: 0.934 ± 0.021
[2]
  cell viability: 1.03 ± 0.1
[3]
  cell viability: 1.02 ± 0.028
[4]
  TCF/Wnt firefly luciferase reporter signal: 1.34 ± 0.18
[5]
  TCF/Wnt firefly luciferase reporter signal: 1.15 ± 0.021

## C=CC(C)(O)CCC=C(C)CCC=C(C)C (mixture of isomers)
[1]
  cell viability: 1.09
[2]
  cell viability: 0.977 ± 0.075
[3]
  cell viability: 0.94 ± 0.0028
[4]
  TCF/Wnt firefly luciferase reporter signal: 0.8335 ± 0.00071
[5]
  TCF/Wnt firefly luciferase reporter signal: 0.851 ± 0.15

## C=C(C)[C@H]1COc2cc3oc(=O)ccc3cc2O1
[1]
  cell viability: 1.1 ± 0.17
[2]
  cell viability: 0.968 ± 0.026
[3]
  cell viability: 1.09 ± 0.057
[4]
  TCF/Wnt firefly luciferase reporter signal: 1.06 ± 0.092
[5]
  TCF/Wnt firefly luciferase reporter signal: 1.1 ± 0.042

Source: the supplement of paper PMC6522484
